# From PubChem BioAssay (NCI)
# Where “and” joins values, the source holds several entries; their conditions need not be identical. Identical values can stand only once. About 83,000 compounds went through this panel and 20% of them were active in at least one assay; those are over-represented in the sample as a whole.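 96-well plates, one dose, 48 hours. Percent growth reported; active if below 10.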 Calls of active or inactive are those of the source.
# How the values were obtained:
# Experiment in all cases: NCI-60 one-dose screen, 48 h (100 = growth as untreated, 0 = no growth, -100 = all killed)
# HCT-15 colon = system: HCT-15 colon
# HT29 colon = system: HT29 colon
# SNB-75 CNS = system: SNB-75 CNS
# U251 CNS = system: U251 CNS
# SK-MEL-5 melanoma = system: SK-MEL-5 melanoma
# UACC-62 melanoma = system: UACC-62 melanoma
# LOX IMVI melanoma = system: LOX IMVI melanoma
# SK-MEL-28 melanoma = system: SK-MEL-28 melanoma
# SK-MEL-2 melanoma = system: SK-MEL-2 melanoma
# EKVX NSCLC = system: EKVX NSCLC
# SN12C renal = system: SN12C renal
# UO-31 renal = system: UO-31 renal
# TK-10 renal = system: TK-10 renal
# ACHN renal = system: ACHN renal
# CAKI-1 renal = system: CAKI-1 renal
# A498 renal = system: A498 renal
# CCRF-CEM leukemia = system: CCRF-CEM leukemia
# MOLT-4 leukemia = system: MOLT-4 leukemia
# SNB-19 CNS = system: SNB-19 CNS
# PC-3 prostate = conditions: 10 µM unless noted
compound,measurement,setting,value
CCCCCCCCCCCCCCCc1ccc(Cl)c(O)c1Cl (tested in a mixture with another compound),growth,HCT-15 colon; 0.25 µM,76.6% (inactive)
same,growth,HCT-15 colon; 10 µM,109% (inactive)
same,growth,HT29 colon; 0.25 µM,43.1% (inactive)
same,growth,HT29 colon; 10 µM,88% (inactive)
same,growth,SNB-75 CNS; 0.25 µM,36.6% (inactive)
same,growth,SNB-75 CNS; 10 µM,94.2% (inactive)
same,growth,U251 CNS; 0.25 µM,13% (inactive)
same,growth,U251 CNS; 10 µM,92.9% (inactive)
same,growth,SK-MEL-5 melanoma; 10 µM unless noted,87.7% (inactive)
same,growth,UACC-62 melanoma; 10 µM unless noted,22.8% [0.25 µM] (inactive)
same,growth,LOX IMVI melanoma; 0.25 µM,19.4% (inactive)
same,growth,LOX IMVI melanoma; 10 µM,99.2% (inactive)
same,growth,SK-MEL-28 melanoma; 0.25 µM,51.3% (inactive)
same,growth,SK-MEL-28 melanoma; 10 µM,109% (inactive)
same,growth,SK-MEL-2 melanoma; 0.25 µM,57.4% (inactive)
same,growth,SK-MEL-2 melanoma; 10 µM,88.2% (inactive)
same,growth,EKVX NSCLC; 0.25 µM,79.8% (inactive)
same,growth,EKVX NSCLC; 10 µM,106% (inactive)
same,growth,SN12C renal; 0.25 µM,12.5% (inactive)
same,growth,SN12C renal; 10 µM,89.7% (inactive)
same,growth,UO-31 renal; 0.25 µM,63.4% (inactive)
same,growth,UO-31 renal; 10 µM,93.6% (inactive)
same,growth,TK-10 renal; 0.25 µM,68.9% (inactive)
same,growth,TK-10 renal; 10 µM,115% (inactive)
same,growth,ACHN renal; 0.25 µM,34% (inactive)
same,growth,ACHN renal; 10 µM,108% (inactive)
same,growth,CAKI-1 renal; 0.25 µM,32% (inactive)
same,growth,CAKI-1 renal; 10 µM,94.8% (inactive)
same,growth,A498 renal; 0.25 µM,43.5% (inactive)
same,growth,A498 renal; 10 µM,125% (inactive)
same,growth,CCRF-CEM leukemia; 0.25 µM,18.3% (inactive)
same,growth,CCRF-CEM leukemia; 10 µM,93% (inactive)
same,growth,MOLT-4 leukemia; 0.25 µM,4.89% (active)
same,growth,MOLT-4 leukemia; 10 µM,104% (inactive)
O=C(O)c1sccc1O,growth,HCT-15 colon; 10 µM,81% (inactive)
same,growth,HCT-15 colon; 100 µM,31.5% (inactive)
same,growth,HT29 colon; 10 µM,105% (inactive)
same,growth,HT29 colon; 100 µM,30.2% (inactive)
same,growth,SNB-19 CNS; 10 µM,82.1% (inactive)
same,growth,SNB-19 CNS; 100 µM,34.8% (inactive)
same,growth,U251 CNS; 10 µM,76.6% (inactive)
same,growth,U251 CNS; 100 µM,15.9% (inactive)
same,growth,SK-MEL-5 melanoma; 10 µM,78.6% (inactive)
same,growth,SK-MEL-5 melanoma; 100 µM,7.35% (active)
same,growth,UACC-62 melanoma; 10 µM,56.5% (inactive)
same,growth,UACC-62 melanoma; 100 µM,0.233% (active)
same,growth,LOX IMVI melanoma; 10 µM,80.3% (inactive)
same,growth,LOX IMVI melanoma; 100 µM,2.04% (active)
same,growth,SK-MEL-28 melanoma; 10 µM,101% (inactive)
same,growth,SK-MEL-28 melanoma; 100 µM,28.3% (inactive)
same,growth,EKVX NSCLC; 10 µM,81.3% (inactive)
same,growth,EKVX NSCLC; 100 µM,33.5% (inactive)
same,growth,UO-31 renal; 10 µM,48.1% (inactive)
same,growth,UO-31 renal; 100 µM,26.7% (inactive)
same,growth,TK-10 renal; 10 µM,133% (inactive)
same,growth,TK-10 renal; 100 µM,68.8% (inactive)
same,growth,ACHN renal; 10 µM unless noted,70.7% (inactive)
same,growth,A498 renal; 10 µM,89.1% (inactive)
same,growth,A498 renal; 100 µM,46.2% (inactive)
same,growth,CCRF-CEM leukemia; 10 µM,47.7% (inactive)
same,growth,CCRF-CEM leukemia; 100 µM,15.1% (inactive)
same,growth,MOLT-4 leukemia; 10 µM,46.1% (inactive)
same,growth,MOLT-4 leukemia; 100 µM,17.4% (inactive)
CNC(=O)c1cc(Oc2ccc(NC(=O)Nc3ccc(Cl)c(C(F)(F)F)c3)cc2)ccn1,growth,HCT-15 colon; 10 µM unless noted,1.74% (active) and 5.49% (active)
same,growth,HT29 colon; 10 µM unless noted,-3.38% (active) and 9.81% (active)
same,growth,SNB-75 CNS; 10 µM unless noted,-38.9% (active) and 21.8% (inactive)
same,growth,SNB-19 CNS; 10 µM unless noted,13.3% (inactive) and 20.6% (inactive)
same,growth,U251 CNS; 10 µM unless noted,1.89% (active) and 0.072% (active)
same,growth,PC-3 prostate,11.6% (inactive) and -9.74% (active)
same,growth,SK-MEL-5 melanoma; 10 µM unless noted,-73.1% (active) and -56.6% (active)
same,growth,UACC-62 melanoma; 10 µM unless noted,-49.4% (active) and -25.5% (active)
same,growth,LOX IMVI melanoma; 10 µM unless noted,-14.6% (active) and -55.1% (active)
same,growth,SK-MEL-28 melanoma; 10 µM unless noted,-15.7% (active) and -26.7% (active)
same,growth,SK-MEL-2 melanoma; 10 µM unless noted,-42.9% (active)
same,growth,EKVX NSCLC; 10 µM unless noted,4.85% (active) and -2.85% (active)
same,growth,SN12C renal; 10 µM unless noted,6.54% (active) and -7.24% (active)
same,growth,UO-31 renal; 10 µM unless noted,-28.5% (active) and -81.1% (active)
same,growth,TK-10 renal; 10 µM unless noted,-11.8% (active) and 25.8% (inactive)
same,growth,ACHN renal; 10 µM unless noted,5.96% (active) and 0% (active)
same,growth,CAKI-1 renal; 10 µM unless noted,7.37% (active) and -32.6% (active)
same,growth,A498 renal; 10 µM unless noted,-73.7% (active) and -21.1% (active)
same,growth,CCRF-CEM leukemia; 10 µM unless noted,12% (inactive) and 18.6% (inactive)
same,growth,MOLT-4 leukemia; 10 µM unless noted,-1.28% (active) and 25.8% (inactive)
